The source of these data is PubChem BioAssay (NCI).

Structures are written as SMILES. This is part of a sample that, as a whole, favours compounds with a hit. Of some 79,000 tested, about 15% had one in any assay. Unmarked numbers belong to inactive results. Calls of active or inactive are those of the source. No stated cut-off is given here; in the data, active means growth inhibition above about 70%; inactive means the rest.

Test [1] is described as follows: NCI Yeast Anticancer Drug Screen. Data for the rad50 strain (AID 155).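 Further: 0% = growth of vehicle-only cultures of the same strain.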 As to conditions: S. cerevisiae rad50 strain growth inhibition, hits give high values. The gist of the method: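 Readout: growth inhibition relative to vehicle-treated cultures. Compound exposure was carried out in a genetically defined yeast strain deficient in DNA damage repair.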
Test [2] can be described thus: NCI Yeast Anticancer Drug Screen. Data for the mec2-1 strain (AID 157). As to conditions: S. cerevisiae mec2-1 strain, hits give high values. An outline of the steps:
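Strain: mec2-1 (DNA repair/cell cycle alteration). Compound exposure, then growth measured; inhibition expressed relative to vehicle.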

A short description of test [3]: NCI Yeast Anticancer Drug Screen. Data for the sgs1 mgt1 strain (AID 161).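 Further: 0% = growth of cultures given vehicle only.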 As to conditions: S. cerevisiae sgs1 mgt1 strain, hits give high values. The gist of the method:
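Mutant yeast exposed to compound; growth scored against vehicle-only wells.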

Test [4] is described as follows: NCI Yeast Anticancer Drug Screen. Data for the cln2 rad14 strain (AID 165).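 Further: 0% = growth equal to vehicle treated cultures.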 The following applies: S. cerevisiae cln2 rad14 strain, hits give high values. An outline of the steps:
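Compounds are applied to the cln2 rad14 yeast strain, and growth is then compared with that of vehicle-treated cultures to give inhibition.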

The nature of test [5]: NCI Yeast Anticancer Drug Screen. Data for the bub3 strain (AID 167). As to conditions: S. cerevisiae bub3 mutant strain, hits give high values. An outline of the steps:
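Readout: yeast growth inhibition, expressed relative to vehicle-only wells. The test organism is a mutant strain from a panel with lesions in DNA repair or checkpoint genes.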

The nature of test [6]: NCI Yeast Anticancer Drug Screen. Data for the mlh1 rad18 strain (AID 175). The following applies: S. cerevisiae mlh1 rad18 strain growth inhibition, hits give high values. An outline of the steps: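 Read-out is yeast growth inhibition, calculated against vehicle-only controls. The compound was applied to a strain engineered with DNA damage repair alterations.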
Where [7] appears, read: at 5.0 µM (retest, dose inferred, filed as 0.5).
[8] abbreviates: at 50.0 µM (retest, dose inferred, filed as 5.0).

As for `CCOc1ccc2c(c1)CCC1C2CCC2(C)CC(O)CC12` (stereo not drawn), the growth inhibition was 11% in test [1] (setting [7]); 98% (active) in test [1] (setting [8]); 97.7% (active) in test [1] (at 50.0 µM); 3% in test [2] (setting [7]); 67% in test [2] (setting [8]); 97.5% (active) in test [2] (at 50.0 µM). The growth inhibition in test [3] (setting [7]) is 22%; in test [3] (setting [8]), 99% (active); in test [3] (at 50.0 µM) it was 54%; in test [4] (setting [7]), -18%; in test [4] (setting [8]) it was 82% (active); in test [4] (at 50.0 µM), 98.6% (active). Besides, the growth inhibition in test [5] (setting [7]) is -4%; in test [5] (setting [8]), -3%; in test [5] (at 50.0 µM), 98.1% (active); in test [6] (setting [7]), 14%; in test [6] (setting [8]), 99% (active); in test [6] (at 50.0 µM), 98.6% (active).

With `CCOC(=O)c1ccc2c(c1)Cc1cc([N+](=O)[O-])ccc1-2`, the growth inhibition in test [1] (setting [7]) was 1%; in test [1] (setting [8]), 65%; in test [1] (at 50.0 µM) it was 43.6%; in test [2] (setting [7]) it was -2%; in test [2] (setting [8]) it was 37%; in test [2] (at 50.0 µM), 15.8%. Besides, the growth inhibition is 7% in test [3] (setting [7]); 72% (active) in test [3] (setting [8]); 51% in test [3] (at 50.0 µM); -97% in test [4] (setting [7]); 12% in test [4] (setting [8]); 4.15% in test [4] (at 50.0 µM). In addition, the growth inhibition in test [5] (setting [7]) was 43%; in test [5] (setting [8]), 89% (active); in test [5] (at 50.0 µM), 80.8% (active); in test [6] (setting [7]) it was 7%; in test [6] (setting [8]), 57%; in test [6] (at 50.0 µM) it was 58.1%.

`CC[C@H]1CN2CCc3cc(OC)c(OC)cc3[C@@H]2C[C@@H]1C[C@H]1NCCc2cc(OC)c(OC)cc21`: the growth inhibition was 0% in test [1] (setting [7]); 12% in test [1] (setting [8]); -7.4% in test [1] (at 50.0 µM); -10% in test [2] (setting [7]); -2% in test [2] (setting [8]); -4.65% in test [2] (at 50.0 µM). Also, the growth inhibition in test [3] (setting [7]) was 1%; in test [3] (setting [8]), 3%; in test [3] (at 50.0 µM) it was 4%; in test [4] (setting [7]) it was 1%; in test [4] (setting [8]), 17%; in test [4] (at 50.0 µM) it was 7.5%. In addition, the growth inhibition was 3% in test [5] (setting [7]); 0% in test [5] (setting [8]); 2.55% in test [5] (at 50.0 µM); 1% in test [6] (setting [7]); 3% in test [6] (setting [8]); 8.25% in test [6] (at 50.0 µM).

On to `O=C1C(C(O)(C(F)(F)Cl)C(F)(F)Cl)CCC1C(O)(C(F)(F)Cl)C(F)(F)Cl` (stereo not drawn), for which the growth inhibition in test [1] (setting [7]) is 92% (active); in test [1] (setting [8]) it was 99% (active); in test [1] (at 50.0 µM), 99.8% (active); in test [2] (setting [7]), 95% (active); in test [2] (setting [8]), 100% (active); in test [2] (at 50.0 µM) it was 99.5% (active). The growth inhibition in test [3] (setting [7]) was 95% (active); in test [3] (setting [8]), 99% (active); in test [3] (at 50.0 µM) it was 99.8% (active); in test [4] (setting [7]) it was 94% (active); in test [4] (setting [8]), 99% (active); in test [4] (at 50.0 µM), 99.4% (active). Further, the growth inhibition in test [5] (setting [7]) was 78% (active); in test [5] (setting [8]), 99% (active); in test [5] (at 50.0 µM) it was 98.1% (active); in test [6] (setting [7]), 95% (active); in test [6] (setting [8]) it was 99% (active); in test [6] (at 50.0 µM), 99.5% (active).

In the case of `O=[N+]([O-])c1cc2[nH]cnc2c([N+](=O)[O-])c1NCc1ccccc1`, the growth inhibition in test [1] (setting [7]) is 0%; in test [1] (setting [8]) it was 47%; in test [1] (at 50.0 µM) it was 68.5%; in test [2] (setting [7]), 0%; in test [2] (setting [8]), 29%; in test [2] (at 50.0 µM), 34.3%. In addition, the growth inhibition in test [3] (setting [7]) was -1%; in test [3] (setting [8]), 45%; in test [3] (at 50.0 µM) it was 80.5% (active); in test [4] (setting [7]), -2%; in test [4] (setting [8]), 34%; in test [4] (at 50.0 µM) it was 24.2%. In addition, the growth inhibition in test [5] (setting [7]) is -4%; in test [5] (setting [8]) it was 25%; in test [5] (at 50.0 µM), 33.1%; in test [6] (setting [7]), -3%; in test [6] (setting [8]) it was 44%; in test [6] (at 50.0 µM), 72.5% (active).

On to `O=CC(=C\c1ccco1)/C(C=O)=C\c1ccco1`, for which the growth inhibition in test [1] (setting [7]) was 11%; in test [1] (setting [8]) it was 25%; in test [1] (at 50.0 µM), 18.1%; in test [2] (setting [7]), 7%; in test [2] (setting [8]), 44%; in test [2] (at 50.0 µM) it was 5.45%. For the same compound, the growth inhibition in test [3] (setting [7]) was 11%; in test [3] (setting [8]), 63%; in test [3] (at 50.0 µM), 13%; in test [4] (setting [7]), 2%; in test [4] (setting [8]), 15%; in test [4] (at 50.0 µM) it was 33.9%. In addition, the growth inhibition in test [5] (setting [7]) is -6%; in test [5] (setting [8]) it was 33%; in test [5] (at 50.0 µM), -23.6%; in test [6] (setting [7]), 21%; in test [6] (setting [8]), 86% (active); in test [6] (at 50.0 µM), 71.9% (active).
